Experimental data taken from PubChem BioAssay (NCATS).
Inconclusive results are not listed. Calls of active or inactive are those of the source. Calls come from the whole dose curve; as a rule, active = well fitted cell-killing curve with a large enough effect; inconclusive = small, poorly fitted or top-dose-only effect, or effect the other way; inactive = flat fitted curve, though single readings scatter. Where a SMILES comes first, the peptide text is derived from it. [ ]: non-standard residue; d: D form.

Assays:
Assay in all cases: Primary qHTS to identify gynecologic anti-cancer compounds using libraries of approved drugs and bioactive compounds (AID 1345084); note: nearly all actives have a fitted effect of over 55% in size
Conditions in all cases: Gynecologic cancer cell panel viability, ATPlite luminescence, 48 h; series mostly up to 57.5 µM
JEG-3 = system: JEG-3
How it was run: (§1)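 Five-concentration response, 48 h; readout is ATP-driven luciferase luminescence.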

OV90 = system: OV90
How it was run: as §1

PA-1 = system: PA-1
How it was run: as §1

SKOV3 = system: SKOV3
How it was run: as §1

Tov-21-G = system: Tov-21-G
How it was run: as §1

Tov112D = system: Tov112D
How it was run: as §1
% is set by controls: 0 for no effect and ±100 for the full control effect.

CC(C)(C)c1cc(CN2CCN(CC(O)c3ccc(Cl)cc3)CC2)cc(C(C)(C)C)c1O (centres undefined)
inactive: Potency (JEG-3) | Potency (OV90) | Potency (PA-1) | Potency (SKOV3) | Potency (Tov-21-G) | Potency (Tov112D)

COc1cc(C(=O)OC[C@H]2O[C@H](O[C@@]3(CO)O[C@@H](CO)[C@H](O)[C@H]3O)[C@H](O)[C@@H](O)[C@@H]2O)ccc1O
inactive: Potency (JEG-3) | Potency (OV90) | Potency (PA-1) | Potency (SKOV3) | Potency (Tov-21-G) | Potency (Tov112D)

CC1=CC(=O)C2C(C)(C)CC(O)CC2(C)C1CO (centres undefined)
inactive: Potency (JEG-3) | Potency (OV90) | Potency (PA-1) | Potency (SKOV3) | Potency (Tov-21-G) | Potency (Tov112D)

C=C(C)C(C)C1OC23CC4(CO2)C(CCC2C5(C)CCC(OC6OCC(O)C(OC7OC(CO)C(O)C(OC8OCC(O)C(O)C8O)C7O)C6OC6OC(CO)C(O)C6O)C(C)(C)C5CCC24C)C3C(C)(O)C1OC(C)=O (centres undefined)
inactive: activity change, negative = cytotoxicity (JEG-3) -1.98% [at 11.6 µM] | activity change, negative = cytotoxicity (OV90) -0.379% [at 11.6 µM] | activity change, negative = cytotoxicity (PA-1) -1.12% [at 11.6 µM] | activity change, negative = cytotoxicity (SKOV3) 3.59% [at 11.6 µM] | activity change, negative = cytotoxicity (Tov-21-G) 1.52% [at 11.6 µM] | activity change, negative = cytotoxicity (Tov112D) 5.61% [at 11.6 µM]

CC1OC(OC2C(O)C(C(=O)O)OC(OC3CCC4(C)C(CCC5(C)C4C=CC4=C6CC(C)(C)CC(O)C6(C)CCC45C)C3(C)C)C2OC2OCC(O)C(O)C2O)C(O)C(O)C1O (centres undefined)
inactive: activity change, negative = cytotoxicity (JEG-3) 0.12% [at 11.6 µM] | activity change, negative = cytotoxicity (OV90) 1.31% [at 11.6 µM] | activity change, negative = cytotoxicity (PA-1) 8.55% [at 11.6 µM] | activity change, negative = cytotoxicity (SKOV3) 1.68% [at 11.6 µM] | activity change, negative = cytotoxicity (Tov-21-G) 7.57% [at 11.6 µM] | activity change, negative = cytotoxicity (Tov112D) 16.2% [at 11.6 µM]

CC(=O)N[C@H](Cc1ccc(O)cc1)C(=O)N[C@H](CCCN=C(N)N)C(=O)N[C@H](Cc1ccccc1)C(N)=O (Ac-[dY]-[dR]-[dF]-NH2)
inactive: Potency (JEG-3) | Potency (OV90) | Potency (PA-1) | Potency (SKOV3) | Potency (Tov-21-G) | Potency (Tov112D)

CC1(C)O[C@]23C[C@H]1C[C@H](OC(=O)c1ccoc1)[C@]2(C)[C@@H](OC(=O)c1ccoc1)CCC3(C)O (some centres undefined)
inactive: Potency (JEG-3) | Potency (OV90) | Potency (PA-1) | Potency (SKOV3) | Potency (Tov-21-G) | Potency (Tov112D)

COc1ncc(-c2ccc3c(Nc4cc(Oc5cc(F)cc(F)c5)cc(C(=O)O)c4)c(S(=O)(=O)NC4CC4)cnc3c2)c(OC)n1
inactive: Potency (JEG-3) | Potency (OV90) | Potency (PA-1) | Potency (SKOV3) | Potency (Tov-21-G) | Potency (Tov112D)

COc1cc(C(O)C(CO)Oc2ccc(CCCO[C@@H]3O[C@@H](C)[C@H](O)[C@@H](O)[C@H]3O)cc2OC)ccc1O (some centres undefined)
inactive: Potency (JEG-3) | Potency (OV90) | Potency (PA-1) | Potency (SKOV3) | Potency (Tov-21-G) | Potency (Tov112D)

C=CC(C)(CC/C=C(\C)CC/C=C(\C)CC(O)/C=C(\C)C(=O)O)O[C@@H]1O[C@H](CO)[C@@H](O)[C@H](O)[C@H]1O[C@@H]1O[C@H](CO)[C@@H](O)[C@H](O)[C@H]1O (some centres undefined)
inactive: Potency (JEG-3) | Potency (OV90) | Potency (PA-1) | Potency (SKOV3) | Potency (Tov-21-G) | Potency (Tov112D)

NC(Cc1c[nH]c2ccccc12)C(=O)NC(CCC(=O)O)C(=O)O (centres undefined)
inactive: Potency (JEG-3) | Potency (OV90) | Potency (PA-1) | Potency (SKOV3) | Potency (Tov-21-G) | Potency (Tov112D)

CC1=CC(=O)C[C@H]2[C@@H]1CC[C@@H](C)[C@]21CO[C@H](c2ccoc2)C1=O
inactive: Potency (JEG-3) | Potency (OV90) | Potency (PA-1) | Potency (SKOV3) | Potency (Tov-21-G) | Potency (Tov112D)

C=CC1(C)CC(O)C2(CCC3C(C)(C(=O)O)CCCC3(C)C2=O)C1 (centres undefined)
inactive: Potency (JEG-3) | Potency (OV90) | Potency (PA-1) | Potency (SKOV3) | Potency (Tov-21-G) | Potency (Tov112D)

CC(=O)O[C@@H]1[C@@H](OC(=O)/C=C/c2ccccc2)[C@H](C)O[C@@H](O[C@H]2[C@@H]3C=CO[C@@H](O[C@@H]4O[C@H](CO)[C@@H](O)[C@H](O)[C@H]4O)[C@@H]3[C@@]3(CO)O[C@@H]23)[C@@H]1OC(C)=O
inactive: Potency (JEG-3) | Potency (OV90) | Potency (PA-1) | Potency (SKOV3) | Potency (Tov-21-G) | Potency (Tov112D)

C/C=C(\C)C(=O)O[C@@H]1CC2[C@@H](CC=C3C[C@@H](O[C@H]4C[C@H](OC)[C@H](O[C@H]5C[C@H](OC)[C@H](O[C@H]6C[C@H](OC)[C@H](O[C@H]7C[C@@H](OC)[C@H](O[C@@H]8O[C@H](CO)[C@@H](O)[C@H](O)[C@H]8O)[C@@H](C)O7)[C@@H](C)O6)[C@@H](C)O5)[C@@H](C)O4)CC[C@@]32C)[C@@]2(O)CC[C@H](C(C)=O)[C@@]12C (some centres undefined)
inactive: activity change, negative = cytotoxicity (JEG-3) -0.396% [at 6.55 µM] | activity change, negative = cytotoxicity (OV90) 3.72% [at 6.55 µM] | activity change, negative = cytotoxicity (PA-1) -8.02% [at 6.55 µM] | activity change, negative = cytotoxicity (SKOV3) -0.126% [at 6.55 µM] | activity change, negative = cytotoxicity (Tov-21-G) 2.08% [at 6.55 µM] | activity change, negative = cytotoxicity (Tov112D) -2.78% [at 6.55 µM]

C=C1CC23CC1(O)CCC2C1=CC2OC(=O)C(C)(C2O)C1C3C(=O)O (centres undefined)
inactive: Potency (JEG-3) | Potency (OV90) | Potency (PA-1) | Potency (SKOV3) | Potency (Tov-21-G) | Potency (Tov112D)

CN1C(=O)c2ccccc2-n2c(nc3ccccc3c2=O)[C@@]12O[C@H]2c1ccccc1
inactive: Potency (JEG-3) | Potency (OV90) | Potency (PA-1) | Potency (SKOV3) | Potency (Tov-21-G) | Potency (Tov112D)

O=C(/C=C/c1ccc(O)cc1)OCC1=CC2OC(=O)C3=CO[C@@H](O[C@@H]4O[C@H](CO)[C@@H](O)[C@H](O)[C@H]4O)[C@H]1[C@@H]32 (some centres undefined)
inactive: Potency (JEG-3) | Potency (OV90) | Potency (PA-1) | Potency (SKOV3) | Potency (Tov-21-G) | Potency (Tov112D)

C/C=C/C=C/C=C/C(=O)O[C@@H]1[C@@H](OC)C2=C(C(=O)N(C(C)C(=O)O)C2)[C@@]2(C)CCCC(C)(C)[C@H]12 (some centres undefined)
inactive: Potency (JEG-3) | Potency (OV90) | Potency (PA-1) | Potency (SKOV3) | Potency (Tov-21-G) | Potency (Tov112D)
